Assay results taken from the supplement of paper PMC10849652.
The full data set covers some 8,800 targets. This sample favours those with a hit. About 0.5% of all pairs of compound and target were hits. Unmarked numbers belong to inactive results.

compound: CS(=O)(=O)CCNCc1ccc(-c2ccc3ncnc(Nc4ccc(OCc5cccc(F)c5)c(Cl)c4)c3c2)o1 [lapatinib]; experiment: log2 fold change, soluble protein after heating vs DMSO (PISA); higher = thermal stabilisation; K562 lysate, 10 uM; active = over 0.2 and 3.5 SD of the protein, either way, in both replicates (recomputed)
Procedure, shortened: (§1)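 Thermal stability, expressed as log-two fold change relative to solvent controls, is given from duplicates. Crude K562 extract in PBS pH 7.4 with 1 mM MgCl2, at 1 mg/mL protein, was treated with 10 μM compound for 30 min and heated in aliquots for 3 min across 48°C-58°C. After pooling, adjustment to 0.5% NP-40 at 4°C and centrifugation at 21,000xg for 90 min, supernatant protein was measured by TMTpro 16plex LC-MS/MS with channel sums equalised.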

Chain of UniProt P62256 (P62256 whole entry, looked up): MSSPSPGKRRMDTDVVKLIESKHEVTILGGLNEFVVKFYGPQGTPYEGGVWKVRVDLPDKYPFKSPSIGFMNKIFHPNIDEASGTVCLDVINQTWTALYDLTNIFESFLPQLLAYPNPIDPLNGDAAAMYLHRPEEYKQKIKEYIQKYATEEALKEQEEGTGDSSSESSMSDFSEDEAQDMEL
Chain of UniProt O95857 (O95857 whole entry, looked up): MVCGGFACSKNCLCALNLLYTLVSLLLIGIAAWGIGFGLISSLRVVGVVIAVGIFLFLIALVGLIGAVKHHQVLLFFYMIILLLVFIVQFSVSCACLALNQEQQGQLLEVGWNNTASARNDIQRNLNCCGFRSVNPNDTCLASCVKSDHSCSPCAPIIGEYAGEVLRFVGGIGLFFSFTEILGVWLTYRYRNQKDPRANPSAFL
Chain of UniProt Q9Y4P3 (Q9Y4P3 whole entry, looked up): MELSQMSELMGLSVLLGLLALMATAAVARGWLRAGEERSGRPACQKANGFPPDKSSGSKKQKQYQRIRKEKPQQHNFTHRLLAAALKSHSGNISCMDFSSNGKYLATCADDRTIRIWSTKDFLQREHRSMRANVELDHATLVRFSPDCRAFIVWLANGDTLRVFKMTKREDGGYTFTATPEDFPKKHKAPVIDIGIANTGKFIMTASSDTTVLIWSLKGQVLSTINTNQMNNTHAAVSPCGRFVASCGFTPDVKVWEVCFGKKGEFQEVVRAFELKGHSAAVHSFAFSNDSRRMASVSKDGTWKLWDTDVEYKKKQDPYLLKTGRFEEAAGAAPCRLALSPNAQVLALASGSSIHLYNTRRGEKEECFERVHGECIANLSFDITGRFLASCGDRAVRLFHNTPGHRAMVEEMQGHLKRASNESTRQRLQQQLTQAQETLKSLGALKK
Chain of UniProt P48553 (P48553 whole entry, looked up): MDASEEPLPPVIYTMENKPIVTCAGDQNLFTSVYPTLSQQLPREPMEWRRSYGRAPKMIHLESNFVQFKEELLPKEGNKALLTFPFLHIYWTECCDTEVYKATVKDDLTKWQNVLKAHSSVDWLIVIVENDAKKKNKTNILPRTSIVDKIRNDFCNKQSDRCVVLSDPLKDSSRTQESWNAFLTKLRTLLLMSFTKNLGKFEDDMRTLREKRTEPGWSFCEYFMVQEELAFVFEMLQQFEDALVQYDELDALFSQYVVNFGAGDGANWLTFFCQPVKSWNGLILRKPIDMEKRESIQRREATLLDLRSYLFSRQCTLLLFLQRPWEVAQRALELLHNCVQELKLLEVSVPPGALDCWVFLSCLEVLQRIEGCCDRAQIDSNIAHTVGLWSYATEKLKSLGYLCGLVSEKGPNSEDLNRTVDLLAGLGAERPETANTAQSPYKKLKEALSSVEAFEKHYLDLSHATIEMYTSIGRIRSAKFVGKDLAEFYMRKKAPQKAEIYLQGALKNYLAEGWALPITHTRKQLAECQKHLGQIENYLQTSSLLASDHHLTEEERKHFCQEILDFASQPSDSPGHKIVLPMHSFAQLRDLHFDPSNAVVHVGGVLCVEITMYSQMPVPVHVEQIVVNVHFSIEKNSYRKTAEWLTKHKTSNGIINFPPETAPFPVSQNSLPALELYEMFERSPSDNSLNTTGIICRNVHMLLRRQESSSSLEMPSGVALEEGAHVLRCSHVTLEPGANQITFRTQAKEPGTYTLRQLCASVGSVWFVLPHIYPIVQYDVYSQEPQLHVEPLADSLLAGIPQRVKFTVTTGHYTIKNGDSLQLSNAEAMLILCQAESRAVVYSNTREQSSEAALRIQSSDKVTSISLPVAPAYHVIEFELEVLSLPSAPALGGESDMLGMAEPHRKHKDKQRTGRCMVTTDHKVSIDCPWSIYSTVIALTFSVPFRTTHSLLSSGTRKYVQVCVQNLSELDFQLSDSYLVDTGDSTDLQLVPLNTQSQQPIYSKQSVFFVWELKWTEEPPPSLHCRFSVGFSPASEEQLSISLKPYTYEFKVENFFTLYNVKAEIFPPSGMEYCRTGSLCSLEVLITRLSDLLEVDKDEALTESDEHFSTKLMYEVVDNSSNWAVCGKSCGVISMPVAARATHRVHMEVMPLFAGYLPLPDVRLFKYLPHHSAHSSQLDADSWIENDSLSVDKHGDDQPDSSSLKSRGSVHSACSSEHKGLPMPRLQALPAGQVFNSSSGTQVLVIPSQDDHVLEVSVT
Chain of UniProt O60704 (O60704 whole entry, looked up): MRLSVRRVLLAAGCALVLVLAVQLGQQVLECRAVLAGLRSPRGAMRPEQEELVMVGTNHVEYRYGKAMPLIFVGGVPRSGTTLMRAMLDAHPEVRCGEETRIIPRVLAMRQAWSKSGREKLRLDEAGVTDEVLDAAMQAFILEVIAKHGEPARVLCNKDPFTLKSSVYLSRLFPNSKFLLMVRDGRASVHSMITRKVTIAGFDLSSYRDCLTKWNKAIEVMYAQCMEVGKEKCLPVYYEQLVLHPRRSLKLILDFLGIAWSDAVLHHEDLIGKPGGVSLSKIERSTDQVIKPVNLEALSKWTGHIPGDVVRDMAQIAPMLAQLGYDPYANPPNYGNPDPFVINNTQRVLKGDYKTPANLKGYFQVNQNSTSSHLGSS
Chain of UniProt Q6ZT12 (Q6ZT12 whole entry, looked up): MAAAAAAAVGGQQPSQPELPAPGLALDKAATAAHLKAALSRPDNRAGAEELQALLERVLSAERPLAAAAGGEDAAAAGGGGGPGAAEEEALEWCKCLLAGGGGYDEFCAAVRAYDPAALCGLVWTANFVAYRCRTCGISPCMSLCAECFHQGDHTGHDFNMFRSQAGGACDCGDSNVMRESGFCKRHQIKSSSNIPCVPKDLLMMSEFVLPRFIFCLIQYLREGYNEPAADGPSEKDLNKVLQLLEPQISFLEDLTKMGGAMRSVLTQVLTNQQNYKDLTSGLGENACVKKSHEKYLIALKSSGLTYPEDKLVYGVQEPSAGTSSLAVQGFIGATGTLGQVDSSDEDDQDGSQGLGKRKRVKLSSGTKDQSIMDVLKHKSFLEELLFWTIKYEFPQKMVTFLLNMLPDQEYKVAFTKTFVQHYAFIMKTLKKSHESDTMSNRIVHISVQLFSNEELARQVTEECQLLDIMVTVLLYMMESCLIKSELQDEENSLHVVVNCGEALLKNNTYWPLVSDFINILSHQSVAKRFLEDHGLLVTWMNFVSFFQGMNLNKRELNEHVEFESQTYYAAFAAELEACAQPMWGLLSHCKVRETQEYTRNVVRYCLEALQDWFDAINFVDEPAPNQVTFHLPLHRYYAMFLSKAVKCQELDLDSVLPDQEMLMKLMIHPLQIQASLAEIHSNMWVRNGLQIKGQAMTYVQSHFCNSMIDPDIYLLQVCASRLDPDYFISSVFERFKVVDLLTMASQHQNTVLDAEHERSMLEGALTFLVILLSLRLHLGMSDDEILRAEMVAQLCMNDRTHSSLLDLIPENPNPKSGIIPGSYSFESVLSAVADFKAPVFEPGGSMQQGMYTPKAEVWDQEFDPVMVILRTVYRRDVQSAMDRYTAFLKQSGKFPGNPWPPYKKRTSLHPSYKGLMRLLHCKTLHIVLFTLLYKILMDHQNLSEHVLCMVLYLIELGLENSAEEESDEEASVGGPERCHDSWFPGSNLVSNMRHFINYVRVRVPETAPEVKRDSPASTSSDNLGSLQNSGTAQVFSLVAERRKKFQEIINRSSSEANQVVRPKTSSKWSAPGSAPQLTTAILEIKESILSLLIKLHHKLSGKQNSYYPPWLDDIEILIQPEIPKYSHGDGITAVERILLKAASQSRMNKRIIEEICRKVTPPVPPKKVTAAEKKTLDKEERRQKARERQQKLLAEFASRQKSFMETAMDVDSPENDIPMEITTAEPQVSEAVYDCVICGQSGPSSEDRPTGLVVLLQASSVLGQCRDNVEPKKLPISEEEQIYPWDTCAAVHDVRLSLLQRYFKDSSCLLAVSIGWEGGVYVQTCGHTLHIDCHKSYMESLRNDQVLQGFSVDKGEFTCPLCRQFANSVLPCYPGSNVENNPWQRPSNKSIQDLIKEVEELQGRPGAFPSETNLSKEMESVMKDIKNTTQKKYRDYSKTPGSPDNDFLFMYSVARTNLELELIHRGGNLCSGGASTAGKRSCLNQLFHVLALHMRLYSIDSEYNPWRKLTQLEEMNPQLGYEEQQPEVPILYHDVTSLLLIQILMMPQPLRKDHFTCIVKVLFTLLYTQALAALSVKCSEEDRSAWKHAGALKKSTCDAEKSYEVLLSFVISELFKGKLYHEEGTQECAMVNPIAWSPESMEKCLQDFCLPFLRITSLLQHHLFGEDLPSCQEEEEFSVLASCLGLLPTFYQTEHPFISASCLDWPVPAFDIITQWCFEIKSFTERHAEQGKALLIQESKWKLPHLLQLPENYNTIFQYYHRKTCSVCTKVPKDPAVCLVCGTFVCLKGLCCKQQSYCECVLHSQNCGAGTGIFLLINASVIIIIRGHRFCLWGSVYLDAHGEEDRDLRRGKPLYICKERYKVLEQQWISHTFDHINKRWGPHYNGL
Chain of UniProt P28289 (P28289 whole entry, looked up): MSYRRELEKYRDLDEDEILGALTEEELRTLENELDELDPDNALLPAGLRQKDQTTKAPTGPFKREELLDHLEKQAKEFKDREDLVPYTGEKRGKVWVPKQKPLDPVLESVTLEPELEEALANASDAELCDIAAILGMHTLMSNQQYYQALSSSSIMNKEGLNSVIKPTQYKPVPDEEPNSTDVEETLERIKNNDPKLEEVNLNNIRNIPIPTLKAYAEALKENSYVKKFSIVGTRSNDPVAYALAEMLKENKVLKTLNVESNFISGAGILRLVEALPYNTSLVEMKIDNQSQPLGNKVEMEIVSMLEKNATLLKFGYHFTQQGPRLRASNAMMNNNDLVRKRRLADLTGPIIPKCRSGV
Chain of UniProt Q9Y5K5 (Q9Y5K5 whole entry, looked up): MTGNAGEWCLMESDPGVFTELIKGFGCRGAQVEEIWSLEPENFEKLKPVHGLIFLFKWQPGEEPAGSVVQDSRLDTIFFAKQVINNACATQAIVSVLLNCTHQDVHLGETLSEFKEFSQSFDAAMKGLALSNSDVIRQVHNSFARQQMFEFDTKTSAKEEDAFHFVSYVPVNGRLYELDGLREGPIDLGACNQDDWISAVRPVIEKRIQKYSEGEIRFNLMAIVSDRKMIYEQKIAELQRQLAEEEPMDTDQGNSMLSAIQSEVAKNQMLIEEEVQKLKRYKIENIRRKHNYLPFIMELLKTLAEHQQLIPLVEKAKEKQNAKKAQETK

TBCE (UniProt Q15813) and TNPO3 (UniProt Q9Y5L0) are within 0.2 log units of each other in log2 fold change: -0.019 for the first, -0.024 for the second.

TRIM33 (UniProt H0Y612) and TPST2 (UniProt O60704) are within 0.2 log units of each other in log2 fold change: -0.078 for the first, 0.028 for the second.

UBR4 (UniProt Q5T4S7) and TTK (UniProt P33981) are within 0.2 log units of each other in log2 fold change: -0.023 for the first, 0.061 for the second.

TP53RK (UniProt Q96S44) and TUBGCP3 (UniProt Q96CW5) are within 0.2 log units of each other in log2 fold change: -0.011 for the first, -0.017 for the second.

UBR3 isoform 4 (UniProt Q6ZT12) and TRIM33 isoform 2 (UniProt Q9UPN9) are within 0.2 log units of each other in log2 fold change: -0.003 for the first, -0.034 for the second.

TOE1 (UniProt Q96GM8) and UBA1 (UniProt P22314) are within 0.2 log units of each other in log2 fold change: 0.002 for the first, -0.005 for the second.

TUBB1 (UniProt Q9H4B7) and TUBGCP2 isoform 4 (UniProt Q9BSJ2) are within 0.2 log units of each other in log2 fold change: -0.006 for the first, -0.008 for the second.

TPM4 isoform 2 (UniProt P67936) and TMOD1 (UniProt P28289) are within 0.2 log units of each other in log2 fold change: 0.007 for the first, 0 for the second.

TRAPPC10 (UniProt P48553) and TRMT12 (UniProt Q53H54) are within 0.2 log units of each other in log2 fold change: 0 for the first, 0.064 for the second.

TSPAN13 (UniProt O95857) and UBE2H (UniProt P62256) are within 0.2 log units of each other in log2 fold change: 0.017 for the first, 0.002 for the second.

TLE3 isoform 5 (UniProt Q04726) and TSFM (UniProt P43897) are within 0.2 log units of each other in log2 fold change: 0.011 for the first, 0.003 for the second.

TRMT2A (UniProt Q8IZ69) and TUBA1B (UniProt P68363) are within 0.2 log units of each other in log2 fold change: -0.01 for the first, 0.004 for the second.

TUT4 (UniProt Q5TAX3) and TBL2 (UniProt Q9Y4P3) are within 0.2 log units of each other in log2 fold change: -0.003 for the first, -0.025 for the second.

TK1 (UniProt P04183) and TTC5 (UniProt Q8N0Z6) are within 0.2 log units of each other in log2 fold change: -0.006 for the first, 0.039 for the second.

TRNAU1AP (UniProt Q9NX07) and UBR5 (UniProt O95071) are within 0.2 log units of each other in log2 fold change: 0 for the first, -0.003 for the second.

TRAF2 isoform 2 (UniProt Q12933) and UCHL5 isoform 3 (UniProt Q9Y5K5) are within 0.2 log units of each other in log2 fold change: -0.032 for the first, 0.042 for the second.

TRIM23 (UniProt P36406) and TRIM11 (UniProt Q96F44) are within 0.2 log units of each other in log2 fold change: -0.063 for the first, 0.013 for the second.

compound: CS(=O)(=O)N1CCN(Cc2cc3nc(-c4cccc5[nH]ncc45)nc(N4CCOCC4)c3s2)CC1 [pictilisib]; experiment: as above
Procedure, shortened: as §1

TBCE (UniProt Q15813) and TNPO3 (UniProt Q9Y5L0) are within 0.2 log units of each other in log2 fold change: -0.039 for the first, -0.001 for the second.

Compared with TRIM33 (UniProt H0Y612), TPST2 (UniProt O60704) is higher in log2 fold change: 0.044 for the first, 0.621 for the second.

UBR4 (UniProt Q5T4S7) and TTK (UniProt P33981) are within 0.2 log units of each other in log2 fold change: -0.015 for the first, 0.142 for the second.

TP53RK (UniProt Q96S44) and TUBGCP3 (UniProt Q96CW5) are within 0.2 log units of each other in log2 fold change: 0.026 for the first, 0.012 for the second.

UBR3 isoform 4 (UniProt Q6ZT12) and TRIM33 isoform 2 (UniProt Q9UPN9) are within 0.2 log units of each other in log2 fold change: 0.01 for the first, 0.008 for the second.

TOE1 (UniProt Q96GM8) and UBA1 (UniProt P22314) are within 0.2 log units of each other in log2 fold change: -0.057 for the first, -0.003 for the second.

TUBB1 (UniProt Q9H4B7) and TUBGCP2 isoform 4 (UniProt Q9BSJ2) are within 0.2 log units of each other in log2 fold change: -0.007 for the first, -0.029 for the second.

TPM4 isoform 2 (UniProt P67936) and TMOD1 (UniProt P28289) are within 0.2 log units of each other in log2 fold change: 0 for the first, -0.032 for the second.

TRAPPC10 (UniProt P48553) and TRMT12 (UniProt Q53H54) are within 0.2 log units of each other in log2 fold change: 0 for the first, -0.02 for the second.

TSPAN13 (UniProt O95857) and UBE2H (UniProt P62256) are within 0.2 log units of each other in log2 fold change: 0.015 for the first, -0.022 for the second.

TLE3 isoform 5 (UniProt Q04726) and TSFM (UniProt P43897) are within 0.2 log units of each other in log2 fold change: 0.127 for the first, -0.007 for the second.

TRMT2A (UniProt Q8IZ69) and TUBA1B (UniProt P68363) are within 0.2 log units of each other in log2 fold change: -0.057 for the first, 0.001 for the second.

TUT4 (UniProt Q5TAX3) and TBL2 (UniProt Q9Y4P3) are within 0.2 log units of each other in log2 fold change: -0.041 for the first, -0.002 for the second.

TK1 (UniProt P04183) and TTC5 (UniProt Q8N0Z6) are within 0.2 log units of each other in log2 fold change: 0.022 for the first, -0.021 for the second.

TRNAU1AP (UniProt Q9NX07) and UBR5 (UniProt O95071) are within 0.2 log units of each other in log2 fold change: -0.091 for the first, -0.009 for the second.

TRAF2 isoform 2 (UniProt Q12933) and UCHL5 isoform 3 (UniProt Q9Y5K5) are within 0.2 log units of each other in log2 fold change: 0.004 for the first, -0.029 for the second.

TRIM23 (UniProt P36406) and TRIM11 (UniProt Q96F44) are within 0.2 log units of each other in log2 fold change: -0.12 for the first, -0.006 for the second.

compound: C[C@@H](Oc1cc(-c2cnn(C3CCNCC3)c2)cnc1N)c1c(Cl)ccc(F)c1Cl [crizotinib]; experiment: as above
Procedure, shortened: as §1

TBCE (UniProt Q15813) and TNPO3 (UniProt Q9Y5L0) are within 0.2 log units of each other in log2 fold change: -0.042 for the first, 0.01 for the second.

TRIM33 (UniProt H0Y612) and TPST2 (UniProt O60704) are within 0.2 log units of each other in log2 fold change: 0.004 for the first, -0.046 for the second.

UBR4 (UniProt Q5T4S7) and TTK (UniProt P33981) are within 0.2 log units of each other in log2 fold change: -0.038 for the first, -0.008 for the second.

TP53RK (UniProt Q96S44) and TUBGCP3 (UniProt Q96CW5) are within 0.2 log units of each other in log2 fold change: 0.042 for the first, -0.055 for the second.

UBR3 isoform 4 (UniProt Q6ZT12) and TRIM33 isoform 2 (UniProt Q9UPN9) are within 0.2 log units of each other in log2 fold change: -0.092 for the first, -0.015 for the second.

TOE1 (UniProt Q96GM8) and UBA1 (UniProt P22314) are within 0.2 log units of each other in log2 fold change: 0.003 for the first, -0.037 for the second.

TUBB1 (UniProt Q9H4B7) and TUBGCP2 isoform 4 (UniProt Q9BSJ2) are within 0.2 log units of each other in log2 fold change: -0.025 for the first, -0.119 for the second.

TPM4 isoform 2 (UniProt P67936) and TMOD1 (UniProt P28289) are within 0.2 log units of each other in log2 fold change: 0.091 for the first, -0.011 for the second.

TRAPPC10 (UniProt P48553) and TRMT12 (UniProt Q53H54) are within 0.2 log units of each other in log2 fold change: -0.034 for the first, -0.03 for the second.

TSPAN13 (UniProt O95857) and UBE2H (UniProt P62256) are the same in log2 fold change: 0.011 for the first, 0.011 for the second.

TLE3 isoform 5 (UniProt Q04726) and TSFM (UniProt P43897) are within 0.2 log units of each other in log2 fold change: 0.001 for the first, -0.056 for the second.

TRMT2A (UniProt Q8IZ69) and TUBA1B (UniProt P68363) are within 0.2 log units of each other in log2 fold change: -0.017 for the first, -0.039 for the second.

TUT4 (UniProt Q5TAX3) and TBL2 (UniProt Q9Y4P3) are within 0.2 log units of each other in log2 fold change: 0 for the first, -0.007 for the second.

TK1 (UniProt P04183) and TTC5 (UniProt Q8N0Z6) are within 0.2 log units of each other in log2 fold change: 0.022 for the first, -0.053 for the second.

TRNAU1AP (UniProt Q9NX07) and UBR5 (UniProt O95071) are within 0.2 log units of each other in log2 fold change: -0.019 for the first, -0.055 for the second.

TRAF2 isoform 2 (UniProt Q12933) and UCHL5 isoform 3 (UniProt Q9Y5K5) are within 0.2 log units of each other in log2 fold change: -0.032 for the first, 0.022 for the second.

TRIM23 (UniProt P36406) and TRIM11 (UniProt Q96F44) are within 0.2 log units of each other in log2 fold change: -0.003 for the first, -0.029 for the second.
